Experimental data as given in ChEMBL document CHEMBL3433997, “St. Jude Leishmania screening dataset” (2016).

Biological target: Solute carrier family 2, facilitated glucose transporter member 1 (Homo sapiens) (UniProt P11166)
Experiment: ST_JUDE_LEISH: Cytotoxicity at 2uM final concentration against transgenic Leishmania Mexicana promastigotes LmGLUT1 that are glucose transport deficient and complemented with the human glucose transporter GLUT1. Activity is measured by DNA content using SYBR green in vitro
Type: functional

Chain of Solute carrier family 2, facilitated glucose transporter member 1 (Homo sapiens) (P11166 whole entry): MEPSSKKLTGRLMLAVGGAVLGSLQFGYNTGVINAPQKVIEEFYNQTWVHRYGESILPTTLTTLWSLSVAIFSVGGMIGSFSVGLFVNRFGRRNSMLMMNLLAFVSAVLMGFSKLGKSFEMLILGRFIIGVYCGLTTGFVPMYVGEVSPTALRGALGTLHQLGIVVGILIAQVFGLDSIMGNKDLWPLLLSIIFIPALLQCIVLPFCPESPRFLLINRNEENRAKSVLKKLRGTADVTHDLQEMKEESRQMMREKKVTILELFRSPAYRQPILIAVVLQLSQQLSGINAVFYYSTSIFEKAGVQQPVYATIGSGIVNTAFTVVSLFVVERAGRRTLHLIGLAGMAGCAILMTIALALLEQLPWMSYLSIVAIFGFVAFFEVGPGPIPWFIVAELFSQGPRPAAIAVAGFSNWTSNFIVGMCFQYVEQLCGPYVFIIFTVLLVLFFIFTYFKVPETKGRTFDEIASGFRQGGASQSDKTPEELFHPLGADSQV

Going from CC(C)C1C(O)=C(c2ccc3ccccc3c2)C(=O)N1CC1CCCCC1 (stereo not drawn) to Cc1cc(N[C@@H](CC(C)C)C(=O)Nc2ccccc2)nc(NCC2CCCCC2)n1, the inhibition rises from 1.23% to 10.2%.

Going from O=C(Nc1cc(C(F)(F)F)cc(C(F)(F)F)c1)Nc1cc(C(F)(F)F)cc(C(F)(F)F)c1 to CN(C)CCOc1cccc(NC(=O)Nc2ccc(-c3ccccc3)cc2)c1, the inhibition rises from 1.91% to 2.67%.

First: O=C(Nc1ccc(-c2nc3ccccc3[nH]2)cc1)c1ccc(N2CCOCC2)c([N+](=O)[O-])c1
Second: Cc1cccc2nc(-c3cccc(-c4ccc(NC(=O)c5cnccc5C(F)(F)F)cc4)c3)[nH]c12
The inhibition of the first is lower: -0.45% for the first, 1.18% for the second.

First: CC(C)(C)c1ccc(-c2cc(C(=O)N[C@@H](CO)C(=O)O)on2)cc1.CC(C)(C)c1ccc(-c2nocc2C(=O)N[C@@H](CO)C(=O)O)cc1
Second: COCCNc1nc(N2CCC(CNC(=O)c3ccc(-c4ccc(C(=O)N(C)C)cc4C)cc3)CC2)nc2cc(OC)c(OC)cc12
The inhibition of the first is higher: 4.07% for the first, -0.42% for the second.

Going from Cc1ccccc1-c1nc2c(CN3CCC(O)(c4ccccc4)CC3)c(O)ccc2[nH]1 to OC(c1cccc(OCc2ccccc2)c1)C1CN(CCc2ccccc2)CCC1(O)c1ccccc1 (stereo not drawn), the inhibition falls from 11.5% to -1.45%.

First: CC(Sc1nnc(-c2ccccc2Br)[nH]1)C(=O)Nc1ccc(F)cc1 (stereo not drawn)
Second: Fc1ccc(C=NN=c2cc[nH]c3ccccc23)cc1
The inhibition of the first is lower: 10.4% for the first, 11.7% for the second.

First: CS(=O)(=O)CCNCc1nc(-c2ccc3ncnc(Nc4ccc(OCc5cccc(F)c5)c(Cl)c4)c3c2)cs1
Second: Cc1ccc(-n2c(C)nc3c(Nc4ccc(-c5ccncc5)cc4)ncnc32)c(C)c1
The inhibition of the first is lower: 3.7% for the first, 91.7% for the second.

First: CCOC(=O)N1CCN(CCCNc2c3ccc(Cl)cc3nc3ccc(OC)cc23)CC1
Second: Cc1ccc(-c2nc(N3CCN(C(=O)c4ccco4)CC3)c3ccc(Cl)cc3n2)cc1
The inhibition of the first is higher: 4.11% for the first, 1.17% for the second.

Compared with COc1ccccc1CNC(=O)c1nn(-c2ccc(Cl)cc2)c(=O)c2ccccc12, CCOc1ccccc1CNc1nccc(NCc2ccccc2OC)n1 is lower in inhibition: 4.66% for the first, 2.53% for the second.

Going from CCCC1CCNC(C(O)c2ccnc3ccc(OC)cc23)C1 (stereo not drawn) to CC(=O)c1ccc2nc[nH]c(=O)c2c1, the inhibition rises from 1.89% to 99.2%.

First: COc1cccc(Nc2c(C(N)=O)cnc3ccc(-c4ccc([S+](C)[O-])cc4)cc23)c1 (stereo not drawn)
Second: CCCCOc1ccc(-n2c(Nc3ccccc3)nc3cc(S(N)(=O)=O)ccc32)cc1
The inhibition of the first is lower: 2.64% for the first, 11.4% for the second.

Compared with CC(C)Nc1nc(NC2CCCCC2)nc(N2CCCCCCC2)n1, Nc1nc(N)c2c(ccc3c2cnn3S(=O)(=O)N2CCCC2)n1 is lower in inhibition: 19.3% for the first, -1.43% for the second.

Going from Nc1ccc(-c2nc3cc(C4=N[C@H]5CCCC[C@H]5N4)ccc3o2)cc1[N+](=O)[O-] to CCOc1cc(N)c2nc3ccc([N+](=O)[O-])cc3cc2c1, the inhibition rises from 3.44% to 16.1%.

Going from Cc1cc(N[C@@H](Cc2ccccc2)C(=O)NCCc2ccccc2)nc(NCCc2cccs2)n1 to CC(C)n1ncc2c(C(=O)N3CCCc4ccccc43)cc(-c3ccccc3)nc21, the inhibition rises from 3.32% to 4.46%.

Compared with CCN(CC)CCN(Cc1ccc(-c2ccc(C(F)(F)F)cc2)cc1)C(=O)Cn1c(CCc2cc(F)cc(F)c2F)nc(=O)c2ccccc21, CN(Cc1ccc(-c2ccc(C(F)(F)F)cc2)cc1)C(=O)Cn1c(CCc2cccc(F)c2F)nc(=O)c2ccc(N3CCN(CCN4CCCCC4)CC3)nc21 is higher in inhibition: 2.05% for the first, 7.76% for the second.

First: N=C(N)NC(=O)Nc1cc(Br)c(Cl)c(Br)c1
Second: O=C(Nc1nc(-c2ccccn2)cs1)c1ccc(Br)s1
The inhibition of the first is higher: -0.91% for the first, -1.89% for the second.

Going from COc1c(C2CCN(CCCCNC(=O)c3ccc(-c4ccc(C#N)cc4)c(O)c3)CC2)ccc2c1CCCC2 to CCCCCN1CCCN(Cc2cccc(NC(=O)c3ccc(-c4ccccc4)cc3)c2)CC1, the inhibition falls from -0.29% to -0.68%.

Going from CCn1c(C(C)C)cc2c3c(N)nc(N)nc3ccc21 to CCOc1cc2ncnc(Nc3cc(Cl)c(Cl)c(Cl)c3)c2cc1OCC, the inhibition falls from 50.6% to 0.38%.

Compared with Cc1[nH]c(C)c(-c2ccc(-c3ccc(OC(F)(F)F)cc3)nc2)c(=O)c1Br, O=c1cc(NCCCNC2CCOc3c(I)cc(Cl)cc32)[nH]c2ccccc12 (stereo not drawn) is lower in inhibition: 9.71% for the first, 2.44% for the second.

COc1ccccc1C1CCN(C2CCC(NC(=O)c3cc(-c4ccc(Cl)cc4)cs3)CC2)CC1 (stereo not drawn) showed an inhibition of -0.61%.

Biological target: Hexose transporter 1 (Plasmodium falciparum) (UniProt O97467)
Experiment: ST_JUDE_LEISH: Cytotoxicity at 2uM final concentration against transgenic Leishmania Mexicana promastigotes LmPfHT that are glucose transport deficient and complemented with the Plasmodium falciparum hexose transporter. Activity is measured by DNA content using SYBR green in vitro
Type: functional

First: CC(C)C1C(O)=C(c2ccc3ccccc3c2)C(=O)N1CC1CCCCC1 (stereo not drawn)
Second: Cc1cc(N[C@@H](CC(C)C)C(=O)Nc2ccccc2)nc(NCC2CCCCC2)n1
The inhibition of the first is lower: 1.04% for the first, 9.8% for the second.

Compared with O=C(Nc1cc(C(F)(F)F)cc(C(F)(F)F)c1)Nc1cc(C(F)(F)F)cc(C(F)(F)F)c1, CN(C)CCOc1cccc(NC(=O)Nc2ccc(-c3ccccc3)cc2)c1 is lower in inhibition: 4.29% for the first, 1.78% for the second.

Going from O=C(Nc1ccc(-c2nc3ccccc3[nH]2)cc1)c1ccc(N2CCOCC2)c([N+](=O)[O-])c1 to Cc1cccc2nc(-c3cccc(-c4ccc(NC(=O)c5cnccc5C(F)(F)F)cc4)c3)[nH]c12, the inhibition rises from -0.76% to -0.42%.

Compared with CC(C)(C)c1ccc(-c2cc(C(=O)N[C@@H](CO)C(=O)O)on2)cc1.CC(C)(C)c1ccc(-c2nocc2C(=O)N[C@@H](CO)C(=O)O)cc1, COCCNc1nc(N2CCC(CNC(=O)c3ccc(-c4ccc(C(=O)N(C)C)cc4C)cc3)CC2)nc2cc(OC)c(OC)cc12 is lower in inhibition: 3.4% for the first, 1.09% for the second.

Going from Cc1ccccc1-c1nc2c(CN3CCC(O)(c4ccccc4)CC3)c(O)ccc2[nH]1 to OC(c1cccc(OCc2ccccc2)c1)C1CN(CCc2ccccc2)CCC1(O)c1ccccc1 (stereo not drawn), the inhibition falls from 8.82% to -0.62%.

First: CC(Sc1nnc(-c2ccccc2Br)[nH]1)C(=O)Nc1ccc(F)cc1 (stereo not drawn)
Second: Fc1ccc(C=NN=c2cc[nH]c3ccccc23)cc1
The inhibition of the first is lower: 9.07% for the first, 13.4% for the second.

First: CS(=O)(=O)CCNCc1nc(-c2ccc3ncnc(Nc4ccc(OCc5cccc(F)c5)c(Cl)c4)c3c2)cs1
Second: Cc1ccc(-n2c(C)nc3c(Nc4ccc(-c5ccncc5)cc4)ncnc32)c(C)c1
The inhibition of the first is lower: 2.03% for the first, 95.1% for the second.

Going from CCOC(=O)N1CCN(CCCNc2c3ccc(Cl)cc3nc3ccc(OC)cc23)CC1 to Cc1ccc(-c2nc(N3CCN(C(=O)c4ccco4)CC3)c3ccc(Cl)cc3n2)cc1, the inhibition falls from 3.33% to 2.21%.

Compared with COc1ccccc1CNC(=O)c1nn(-c2ccc(Cl)cc2)c(=O)c2ccccc12, CCOc1ccccc1CNc1nccc(NCc2ccccc2OC)n1 is lower in inhibition: 4.83% for the first, 4.16% for the second.

Going from CCCC1CCNC(C(O)c2ccnc3ccc(OC)cc23)C1 (stereo not drawn) to CC(=O)c1ccc2nc[nH]c(=O)c2c1, the inhibition rises from 1.16% to 96.3%.

First: COc1cccc(Nc2c(C(N)=O)cnc3ccc(-c4ccc([S+](C)[O-])cc4)cc23)c1 (stereo not drawn)
Second: CCCCOc1ccc(-n2c(Nc3ccccc3)nc3cc(S(N)(=O)=O)ccc32)cc1
The inhibition of the first is lower: 4.5% for the first, 8.64% for the second.

First: CC(C)Nc1nc(NC2CCCCC2)nc(N2CCCCCCC2)n1
Second: Nc1nc(N)c2c(ccc3c2cnn3S(=O)(=O)N2CCCC2)n1
The inhibition of the first is higher: 17.4% for the first, 0.03% for the second.

Compared with Nc1ccc(-c2nc3cc(C4=N[C@H]5CCCC[C@H]5N4)ccc3o2)cc1[N+](=O)[O-], CCOc1cc(N)c2nc3ccc([N+](=O)[O-])cc3cc2c1 is higher in inhibition: 1.57% for the first, 20.1% for the second.

First: Cc1cc(N[C@@H](Cc2ccccc2)C(=O)NCCc2ccccc2)nc(NCCc2cccs2)n1
Second: CC(C)n1ncc2c(C(=O)N3CCCc4ccccc43)cc(-c3ccccc3)nc21
The inhibition of the first is lower: 0.76% for the first, 2.95% for the second.

Going from CCN(CC)CCN(Cc1ccc(-c2ccc(C(F)(F)F)cc2)cc1)C(=O)Cn1c(CCc2cc(F)cc(F)c2F)nc(=O)c2ccccc21 to CN(Cc1ccc(-c2ccc(C(F)(F)F)cc2)cc1)C(=O)Cn1c(CCc2cccc(F)c2F)nc(=O)c2ccc(N3CCN(CCN4CCCCC4)CC3)nc21, the inhibition rises from 0.76% to 7.16%.

Going from N=C(N)NC(=O)Nc1cc(Br)c(Cl)c(Br)c1 to O=C(Nc1nc(-c2ccccn2)cs1)c1ccc(Br)s1, the inhibition rises from -1.3% to 4.54%.

Going from COc1c(C2CCN(CCCCNC(=O)c3ccc(-c4ccc(C#N)cc4)c(O)c3)CC2)ccc2c1CCCC2 to CCCCCN1CCCN(Cc2cccc(NC(=O)c3ccc(-c4ccccc4)cc3)c2)CC1, the inhibition falls from -0.43% to -0.99%.

First: CCn1c(C(C)C)cc2c3c(N)nc(N)nc3ccc21
Second: CCOc1cc2ncnc(Nc3cc(Cl)c(Cl)c(Cl)c3)c2cc1OCC
The inhibition of the first is higher: 61.1% for the first, 1.95% for the second.

Compared with Cc1[nH]c(C)c(-c2ccc(-c3ccc(OC(F)(F)F)cc3)nc2)c(=O)c1Br, O=c1cc(NCCCNC2CCOc3c(I)cc(Cl)cc32)[nH]c2ccccc12 (stereo not drawn) is lower in inhibition: 8.43% for the first, 4.6% for the second.

Work on COc1ccccc1C1CCN(C2CCC(NC(=O)c3cc(-c4ccc(Cl)cc4)cs3)CC2)CC1 (stereo not drawn) yielded an inhibition of 2.96%.
